The sample as a whole holds a higher share of hits than the screen did.
Tg IFNy HTS: T. gondii growth inhibition under IFN-gamma. 69,000 compounds, 3.8% hits. Toxoplasma gondii growth in IFN-gamma-treated host cells; hits give low values. activity change, negative = inhibition, % (concentration not given with the values); in the data active = activity change below about -70%, passing the limit was not always enough;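 note: host cells are HeLa cells infected with Toxoplasma gondii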
* marks the source's active call; other numbers are inactive results; i = inactive; ! = not confirmed by another sample.

SMILES	Tg IFNy HTS
CC(CNC(=O)c1cc(C2CCCCC2)no1)n1cncn1 (stereo not given)	21
Cc1nc(C)c(C(=O)N2CCC(C(=O)N3CCCCCC3)C2)o1 (stereo not given)	-11
Cc1ccc(C)c(OCC(=O)N(C)Cc2cc(C(C)C)on2)c1C	10
Nc1ncnc2c1c(-c1cccc(OCc3ccccc3)c1)cn2C1CC(CN2CCC2)C1 (stereo not given)	-85*
Cc1nn(CC(=O)NC(C)C)c(=O)c2nc(-c3ccccc3)sc12	-8
CCC1=N[C@@]2(CC[C@@H]3CN(C(=O)NCC4CCCCC4)C[C@H]32)C(=O)N1	-2
Cc1n[nH]c(C)c1CC(=O)N1CC[C@@](C)(O)[C@@H](Cc2ccccc2)C1	-4
O=C(c1ccn[nH]1)N1CCCC2(CC(Oc3cccnc3)CO2)C1 (stereo not given)	-95*
CCc1ccccc1NC(=O)COc1nc(C)nc2ccccc12	-6
Cc1c(N)n[nH]c1-c1cccc(Cl)c1	-32
COCC(=O)O[C@]1(CCN(C)CCCc2nc3ccccc3[nH]2)CCc2cc(F)ccc2[C@@H]1C(C)C	-72*
CCN1c2ccc(C)cc2C(=O)NC12CCN(C(=O)c1ccc(F)cc1)CC2	3
COc1ccc(CNC(=O)Nc2ccc(-c3nc(-c4ccccc4)co3)cc2)cc1	95
COc1ccc(N(Cc2nc(-c3ccc(C)cc3)oc2C)S(=O)(=O)c2ccccc2C)cc1	-46
C=CCNC(=O)c1ccc(-c2ccc(F)c(CO)c2)o1	45
Cc1cc(-c2c(-c3ccccc3)ncn2CC(C)Oc2cccnc2)n[nH]1 (stereo not given)	1
O=C(Cc1cccs1)N1CCc2c([nH]c3ccccc23)C1c1ccc(F)cc1 (stereo not given)	-17
CCc1nc(OCC(=O)Nc2cc(C)cc(C)c2)c2ccccc2n1	-6
CC1=C(C(=O)NCCCN2CCC(N3CCCCC3)CC2)C2(CCCCC2)OC1=O	18
O=c1oc(-c2ccccc2)nc2c1C1(CCCC1)Cc1ccccc1-2	-50
CCc1cccc(NC(=O)Cn2c(=O)ccc3cc(S(=O)(=O)N4CCCC4)ccc32)c1	322
CCn1c(CC2CCNCC2)nn(Cc2coc(C)n2)c1=O	2
CCN1C(=O)CCc2cc(NS(=O)(=O)c3ccccc3Cl)ccc21	28
CCC(NC1CCN(Cc2ccco2)CC1)c1nc(C)c(C)s1 (stereo not given)	-1
Cn1nccc1C(=O)N1CCC2(CC1)Nc1ccc(Cl)cc1-n1cccc12	-20
SMILES	Tg IFNy HTS
Cc1cccc(-c2nc(Cc3noc(-c4ccncc4)n3)c(C)o2)c1	7
O=C(c1ccc2n[nH]nc2c1)N1CCC(c2[nH]ncc2Cc2ccccc2)CC1	-27
COC(=O)c1c(NCc2ccc(SC)cc2)c2cccc(Cl)c2[nH]c1=O	-79*
Cc1cnn(Cc2nc(-c3ccc(NC(=O)c4ccc(F)cc4)cc3)oc2C)c1	-82*
CCCCc1oc2ccccc2c1C(=O)c1cc(I)c(OCCN(CC)CC)c(I)c1	-81*
NCC1Cc2cc(-c3ccc(C(=O)N4CCCCC4)o3)cc(F)c2O1 (stereo not given)	53
COc1ccc2ncc3c(c2c1)-c1cc(Cl)ccc1OC3	255
CN(Cc1ccno1)C(=O)CC1COCCN1 (stereo not given)	3
CCc1ccccc1NC(=O)c1c(O)c2cccnc2n(-c2ccccc2)c1=O	-52
O=C1N(Cc2ccccc2)C(=O)C2(CCN(Cc3c[nH]c4ccccc34)CC2)N1CCc1ccccc1	-77*
CCN(CC)CCCC(C)Nc1c2ccc(Cl)cc2nc2ccc(OC)cc12 (stereo not given)	-72*!
O=C(NC1CCc2c(ccc(=O)n2Cc2cccnc2)C1)c1ccco1 (stereo not given)	-7
CCOc1ccc(-c2nc(CSc3nc4c(=O)[nH]cnc4n3-c3ccccc3)c(C)o2)cc1OC	-22
Clc1cccc(Nc2nnc(-c3ccccc3)c3ccccc23)c1	2
COc1ccc(NC(=O)Nc2ccc(-c3nc(-c4ccccc4)co3)cc2)cc1	-23
CS(=O)(=O)c1ccc(C(=O)Nc2ccccc2)cc1	49
Cc1nc(-c2ccc(Cl)cc2)sc1CCNC(=O)c1ccc(F)cc1	-47
Cc1cccc(NS(=O)(=O)c2cc3c4c(c2)CCN4C(=O)CC3)c1	-38
Cc1cc(C)n(Cc2nc(-c3ccc(NC(=O)COc4ccccc4)cc3)oc2C)n1	-2
CC(C)c1ccc(NS(=O)(=O)c2cc3c4c(c2)CCN4C(=O)CC3)cc1	-77*
Cn1nc(C2CCN(C(=O)C3CNC(=O)C3)CC2)n(-c2ccccc2)c1=O (stereo not given)	5
Clc1ccccc1C(c1ccccc1)(c1ccccc1)n1ccnc1	-83*!
COc1ccc(S(=O)(=O)n2cccn2)c(C)c1C	8
O=C(NCCc1ccccn1)Nc1nnc(-c2ccc(F)cc2)s1	-5
CCCN1C(=O)CCc2cc(NC(=O)c3ccn(CC)n3)ccc21	96
SMILES	Tg IFNy HTS
O=C(CN1CCOc2ccccc2C1)NCCc1n[nH]c2c1CCCC2	-37
COc1ccc2c(c1)OCC(Cc1ccc(OC)c(OC)c1)C2=O (stereo not given)	-3
Cc1cccc(CN(C)Cc2ccc(-c3nc(C(F)(F)F)c(C)c(=O)[nH]3)cc2)n1	-46
Cc1cccc(-c2nc(C)c(CCNS(=O)(=O)c3ccc(I)cc3)s2)c1	i
Cc1ncc(-c2ccccn2)c(C2CCC(CNC(=O)c3scnc3C)CC2)n1 (stereo not given)	8
Cc1cc(C)c(NS(=O)(=O)c2ccc3[nH]c(=O)ccc3c2)c(C)c1	i
Cc1oc(-c2ccc(NC(=O)c3ccc(F)cc3)cc2)nc1Cn1cccn1	23
Cc1ccsc1CN(Cc1ccoc1)CC(C)C	0
Cn1c(Cn2cnc3ccccc32)nnc1SCC(=O)c1ccccc1	17
FC(F)(F)c1ccc(-c2nnc3ccc(N4CCCCC4)nn23)cc1	-109*
CN(C)C1CCN(C(=O)c2cc(-c3ccn(CC4CC4)n3)n3ccccc23)CC1	-1
O=C(Cc1ccc2c(c1)OCO2)N1CCC(c2nc(-c3ccsc3)cc(=O)[nH]2)CC1	-80*
C[C@@H]1CN([C@H](C)CO)C(=O)c2cc(NS(=O)(=O)c3ccc(Cl)cc3)ccc2O[C@@H](C)CCCCO[C@@H]1CN(C)Cc1ccncc1	-112*
CSc1sc(-c2ccn[nH]2)c(-c2ccccc2)c1C#N	-85*
COc1cccc(COC2CN(C(=O)CSc3nnc(C)s3)CC(=O)N(CC(C)C)C2)c1 (stereo not given)	-3
CCn1nc(C)c(NC(=O)CNC(C)Cn2nc(C)cc2C)c1C (stereo not given)	0
O=C(NCCCn1ccnc1)Nc1c[nH]c2cc(Cl)ccc2c1=O	306
Cc1nc2sccn2c1C(=O)NCc1snnc1C(C)C	-2
CC1=C(C(=O)NCCN(C)C2CCCCC2)C2(CCN(S(C)(=O)=O)CC2)OC1=O	24
CCSc1ncc(CN(C)Cc2n[nH]c3c2CCCC3)cn1	-54
O=S(=O)(c1ccc(F)cc1)N1CCC2(CC(n3ccnc3)CO2)C1 (stereo not given)	-1
CCOC(=O)CCc1nc2ccccc2[nH]1	-27
CC(C)(C)C1CCc2[nH]nc(C(=O)Nc3cccc(Cn4cncn4)c3)c2C1 (stereo not given)	0
O=C1OCCN1CCn1cnc2sc3c(c2c1=O)CCNC3	32
Cc1c(-c2ccnc(N)n2)nnn1-c1ccc(Cl)cc1Cl	-109*
